# Assay results from ChEMBL document CHEMBL3988442, “University of Dundee, Small-Polar-MMV Screening Library” (2021).
# “And” between values parts separate entries of the source, which are not always exact repeats. Equal entries are not always repeated. For some of these results: Entries with a potency or affinity are not part of this list.
# Key:
# [1] = target: Protein translocase subunit SecA (Escherichia coli (strain K12)) (UniProt P10408); test: Assay to Identify E. coli SecA ATPase Inhibitors; type: functional; set-up: scale not given: direction of the effect not stated beside the values; settings: 30 µM
# [2] = target: T1, Ubiquitin-activating enzyme e1, putative (Leishmania donovani (strain BPK282A1)) (UniProt E9BSI1); test: Leishmania donovani Ubiquitin Activating Enzyme (LdE1); type: functional; set-up: scale not given: direction of the effect not stated beside the values; settings: 30 µM
# T1 sequence (whole entry): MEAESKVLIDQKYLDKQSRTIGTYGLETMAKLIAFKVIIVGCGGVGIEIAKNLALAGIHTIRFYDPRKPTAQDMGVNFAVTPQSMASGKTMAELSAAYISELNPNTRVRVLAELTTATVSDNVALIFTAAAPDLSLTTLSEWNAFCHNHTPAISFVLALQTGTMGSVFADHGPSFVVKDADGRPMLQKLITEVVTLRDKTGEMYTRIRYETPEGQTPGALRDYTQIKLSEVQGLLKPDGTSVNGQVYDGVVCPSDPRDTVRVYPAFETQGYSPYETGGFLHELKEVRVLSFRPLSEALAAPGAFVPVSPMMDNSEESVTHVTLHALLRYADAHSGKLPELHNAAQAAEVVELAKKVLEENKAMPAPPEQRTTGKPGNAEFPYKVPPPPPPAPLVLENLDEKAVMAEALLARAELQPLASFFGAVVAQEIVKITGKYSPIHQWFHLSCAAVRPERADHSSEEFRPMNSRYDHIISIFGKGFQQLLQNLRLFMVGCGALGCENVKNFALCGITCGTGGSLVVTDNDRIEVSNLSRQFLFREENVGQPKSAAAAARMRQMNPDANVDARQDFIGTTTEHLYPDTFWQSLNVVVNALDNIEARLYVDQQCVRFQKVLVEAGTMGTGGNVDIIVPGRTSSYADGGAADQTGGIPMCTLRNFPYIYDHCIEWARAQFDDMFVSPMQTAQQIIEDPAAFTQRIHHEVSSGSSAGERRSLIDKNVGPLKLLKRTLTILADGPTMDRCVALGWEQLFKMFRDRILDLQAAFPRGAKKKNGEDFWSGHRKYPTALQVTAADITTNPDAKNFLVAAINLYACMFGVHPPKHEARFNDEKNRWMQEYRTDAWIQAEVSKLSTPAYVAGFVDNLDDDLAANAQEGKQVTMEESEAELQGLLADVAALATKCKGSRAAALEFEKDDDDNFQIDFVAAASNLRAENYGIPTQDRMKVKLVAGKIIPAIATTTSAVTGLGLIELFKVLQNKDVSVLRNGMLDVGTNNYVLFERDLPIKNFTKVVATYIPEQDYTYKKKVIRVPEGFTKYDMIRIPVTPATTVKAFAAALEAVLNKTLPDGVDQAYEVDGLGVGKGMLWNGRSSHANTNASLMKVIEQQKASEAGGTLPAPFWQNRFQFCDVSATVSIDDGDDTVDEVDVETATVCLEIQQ
# [3] = target: T2, Aspartate--tRNA(Asp/Asn) ligase (Mycobacterium tuberculosis (strain ATCC 25618 / H37Rv)) (UniProt P9WFW3); test: Assay for Asp RNA synthetase-1 from Mycobacterium tuberculosis; type: functional; set-up: scale not given: direction of the effect not stated beside the values; settings: 30 µM; also: in the data most compounds retested in dose-response had high values
# T2 sequence (whole entry): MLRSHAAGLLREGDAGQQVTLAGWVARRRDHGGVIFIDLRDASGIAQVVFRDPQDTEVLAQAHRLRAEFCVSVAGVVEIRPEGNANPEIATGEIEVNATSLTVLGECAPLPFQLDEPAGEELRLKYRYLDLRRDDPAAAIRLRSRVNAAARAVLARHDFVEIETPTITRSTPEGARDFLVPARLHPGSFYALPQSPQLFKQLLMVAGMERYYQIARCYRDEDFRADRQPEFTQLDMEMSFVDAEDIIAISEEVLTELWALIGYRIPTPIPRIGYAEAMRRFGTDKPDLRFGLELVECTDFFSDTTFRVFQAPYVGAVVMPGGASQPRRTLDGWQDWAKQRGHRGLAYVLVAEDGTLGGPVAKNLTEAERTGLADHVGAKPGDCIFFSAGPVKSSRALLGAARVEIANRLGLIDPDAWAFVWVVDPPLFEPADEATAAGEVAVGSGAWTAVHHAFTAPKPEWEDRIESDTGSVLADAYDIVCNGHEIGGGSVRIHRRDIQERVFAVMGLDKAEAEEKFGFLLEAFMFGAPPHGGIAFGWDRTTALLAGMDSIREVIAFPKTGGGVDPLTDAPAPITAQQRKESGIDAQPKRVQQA
# [4] = target: AMP-activated protein kinase, AMPK (Homo sapiens) (UniProt P54646+O43741+P54619+Q9UGJ0+Q9Y478+Q13131+Q9UGI9); test: AMP-dependent Kinase enzyme assay. An in vitro enzyme assay that detects ADP turnover that is directly proportional to AMPK activity. This uses naive AMPK that is activated during the assay with MK-8722; type: functional; set-up: scale not given: direction of the effect not stated beside the values; settings: 30 µM
# [5] = target: Sialic acid-binding Ig-like lectin 9 (Homo sapiens) (UniProt Q9Y336); test: Hs-Siglec9 ALPHAscreen SOP 20170721; set-up: scale not given: direction of the effect not stated beside the values; settings: 10 µM
# [6] = system: Trypanosoma cruzi; test: Trypanosoma cruzi phosphomannomutase and mannose-1-phosphate guanylyltransferase assay; type: functional; set-up: scale not given: direction of the effect not stated beside the values; settings: 10 µM
# [7] = target: T3, Arginase-2, mitochondrial (Homo sapiens) (UniProt P78540); test: in vitro enzyme assay to detect the production of urea directly proportional to the activity of Arginase II; type: functional; set-up: scale not given: in the data most compounds retested in dose-response had high values; settings: 33.3 µM
# T3 sequence (whole entry): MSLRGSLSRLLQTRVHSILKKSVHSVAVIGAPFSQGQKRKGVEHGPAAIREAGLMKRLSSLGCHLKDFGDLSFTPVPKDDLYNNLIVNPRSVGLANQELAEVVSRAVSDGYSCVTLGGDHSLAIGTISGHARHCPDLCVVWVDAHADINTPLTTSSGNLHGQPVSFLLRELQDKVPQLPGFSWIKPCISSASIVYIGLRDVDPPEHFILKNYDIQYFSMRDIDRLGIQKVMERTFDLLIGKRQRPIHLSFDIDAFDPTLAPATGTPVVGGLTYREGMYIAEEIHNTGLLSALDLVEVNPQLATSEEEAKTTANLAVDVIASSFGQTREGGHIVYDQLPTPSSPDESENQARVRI
# [8] = target: T4, Proteasome subunit beta (Trypanosoma cruzi) (UniProt O96673); test: Trypanosoma cruzi proteasome chymotrypsin-like activity (TcProtChymo) assay.; type: functional; set-up: scale not given: in the data most compounds retested in dose-response had high values; settings: 9.37 µM
# T4 sequence (whole entry): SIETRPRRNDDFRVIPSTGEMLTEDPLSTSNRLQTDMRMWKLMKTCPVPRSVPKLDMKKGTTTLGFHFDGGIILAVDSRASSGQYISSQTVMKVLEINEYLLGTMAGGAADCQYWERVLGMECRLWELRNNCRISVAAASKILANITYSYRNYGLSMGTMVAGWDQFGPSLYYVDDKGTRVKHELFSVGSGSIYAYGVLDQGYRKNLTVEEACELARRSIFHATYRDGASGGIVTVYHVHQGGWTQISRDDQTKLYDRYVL
# [9] = system: N/A; test: Trypanosoma cruzi proteasome luciferase counter-screen; type: functional; set-up: scale not given: direction of the effect not stated beside the values; settings: 9.37 µM
# [10] = species on record: Homo sapiens; test: To identify inhibition of the IFN signalling (Jak-Stat) pathway via expression of an eGFP reporter gene under the control of an IFN-stimulated response element (ISRE) containing MxA promoter.; type: functional; set-up: scale not given: direction of the effect not stated beside the values; settings: 30 µM
# [11] = target: Shiga toxin 2 (Escherichia coli O157:H7) (UniProt P09385+P09386); test: E. coli 0.157:H7 Shiga Toxin SOP - stx2 screening assay; type: functional; set-up: scale not given: direction of the effect not stated beside the values; settings: 30 µM
# [12] = target: T5, Tyrosyl-tRNA synthetase, putative (Trypanosoma cruzi (strain CL Brener)) (UniProt Q4DSP6); test: Trypanosoma cruzi tyrosyl tRNA synthetase (TcYRS) _High Tyrosine SOP; type: functional; set-up: scale not given: in the data most compounds retested in dose-response had high values; settings: 30 µM
# T5 sequence (whole entry): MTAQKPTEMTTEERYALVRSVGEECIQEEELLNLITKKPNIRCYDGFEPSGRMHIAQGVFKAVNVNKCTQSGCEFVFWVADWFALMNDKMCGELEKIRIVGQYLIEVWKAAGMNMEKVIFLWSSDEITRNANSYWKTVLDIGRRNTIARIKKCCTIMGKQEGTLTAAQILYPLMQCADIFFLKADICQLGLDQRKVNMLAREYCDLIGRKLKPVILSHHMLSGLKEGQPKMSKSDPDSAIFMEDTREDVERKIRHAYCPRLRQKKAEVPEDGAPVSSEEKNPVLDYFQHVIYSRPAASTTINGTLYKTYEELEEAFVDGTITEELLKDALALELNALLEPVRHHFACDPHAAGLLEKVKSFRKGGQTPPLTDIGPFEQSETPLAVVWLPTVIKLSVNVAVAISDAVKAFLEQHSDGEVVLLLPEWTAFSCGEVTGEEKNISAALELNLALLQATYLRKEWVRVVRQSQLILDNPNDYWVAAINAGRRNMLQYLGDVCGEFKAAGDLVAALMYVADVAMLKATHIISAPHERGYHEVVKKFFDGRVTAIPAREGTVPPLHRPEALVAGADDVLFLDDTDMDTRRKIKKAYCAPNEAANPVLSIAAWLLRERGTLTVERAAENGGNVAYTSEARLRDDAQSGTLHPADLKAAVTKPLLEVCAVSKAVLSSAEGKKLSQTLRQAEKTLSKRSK
# [13] = target: T5, Tyrosyl-tRNA synthetase, putative (Trypanosoma cruzi (strain CL Brener)); test: Trypanosoma cruzi tyrosyl tRNA synthetase (TcYRS) SOP; type: functional; set-up: scale not given: direction of the effect not stated beside the values; settings: 30 µM
# [14] = target: Chromo domain-containing protein 1 (Saccharomyces cerevisiae (strain ATCC 204508 / S288c) (Baker's yeast)) (UniProt P32657); test: ScCHD-1 Enzyme Inhibition Assay; type: functional; set-up: scale not given: in the data most compounds retested in dose-response had high values; settings: 30 µM
# [15] = target: T6, Methionyl-tRNA synthetase, putative (Leishmania donovani (strain BPK282A1)) (UniProt E9BF75); test: Leishmania donovani Methionine tRNA synthetase (LdMetRS):v7. Dose response assay; type: functional; set-up: conc 80 nM, time 150 minutes
# T6 sequence (whole entry): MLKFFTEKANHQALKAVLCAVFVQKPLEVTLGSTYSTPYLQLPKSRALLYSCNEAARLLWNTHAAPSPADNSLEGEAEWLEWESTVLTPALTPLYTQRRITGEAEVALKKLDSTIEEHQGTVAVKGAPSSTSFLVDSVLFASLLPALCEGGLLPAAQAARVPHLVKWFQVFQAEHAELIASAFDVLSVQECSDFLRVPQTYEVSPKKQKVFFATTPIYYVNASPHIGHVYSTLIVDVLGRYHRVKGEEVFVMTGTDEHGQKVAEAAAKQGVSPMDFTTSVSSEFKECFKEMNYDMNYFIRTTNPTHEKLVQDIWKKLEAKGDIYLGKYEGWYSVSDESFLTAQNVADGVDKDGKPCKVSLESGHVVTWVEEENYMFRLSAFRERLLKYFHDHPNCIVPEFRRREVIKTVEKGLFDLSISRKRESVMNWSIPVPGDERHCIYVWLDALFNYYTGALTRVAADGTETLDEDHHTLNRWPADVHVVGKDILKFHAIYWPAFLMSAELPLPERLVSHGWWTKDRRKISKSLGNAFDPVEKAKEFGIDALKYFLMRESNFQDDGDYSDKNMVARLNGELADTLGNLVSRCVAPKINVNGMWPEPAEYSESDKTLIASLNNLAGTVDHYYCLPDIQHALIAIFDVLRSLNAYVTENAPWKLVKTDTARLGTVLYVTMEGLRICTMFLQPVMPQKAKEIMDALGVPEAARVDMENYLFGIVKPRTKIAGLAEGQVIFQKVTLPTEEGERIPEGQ
# Sequence of Protein translocase subunit SecA (Escherichia coli (strain K12)) (P10408 whole entry): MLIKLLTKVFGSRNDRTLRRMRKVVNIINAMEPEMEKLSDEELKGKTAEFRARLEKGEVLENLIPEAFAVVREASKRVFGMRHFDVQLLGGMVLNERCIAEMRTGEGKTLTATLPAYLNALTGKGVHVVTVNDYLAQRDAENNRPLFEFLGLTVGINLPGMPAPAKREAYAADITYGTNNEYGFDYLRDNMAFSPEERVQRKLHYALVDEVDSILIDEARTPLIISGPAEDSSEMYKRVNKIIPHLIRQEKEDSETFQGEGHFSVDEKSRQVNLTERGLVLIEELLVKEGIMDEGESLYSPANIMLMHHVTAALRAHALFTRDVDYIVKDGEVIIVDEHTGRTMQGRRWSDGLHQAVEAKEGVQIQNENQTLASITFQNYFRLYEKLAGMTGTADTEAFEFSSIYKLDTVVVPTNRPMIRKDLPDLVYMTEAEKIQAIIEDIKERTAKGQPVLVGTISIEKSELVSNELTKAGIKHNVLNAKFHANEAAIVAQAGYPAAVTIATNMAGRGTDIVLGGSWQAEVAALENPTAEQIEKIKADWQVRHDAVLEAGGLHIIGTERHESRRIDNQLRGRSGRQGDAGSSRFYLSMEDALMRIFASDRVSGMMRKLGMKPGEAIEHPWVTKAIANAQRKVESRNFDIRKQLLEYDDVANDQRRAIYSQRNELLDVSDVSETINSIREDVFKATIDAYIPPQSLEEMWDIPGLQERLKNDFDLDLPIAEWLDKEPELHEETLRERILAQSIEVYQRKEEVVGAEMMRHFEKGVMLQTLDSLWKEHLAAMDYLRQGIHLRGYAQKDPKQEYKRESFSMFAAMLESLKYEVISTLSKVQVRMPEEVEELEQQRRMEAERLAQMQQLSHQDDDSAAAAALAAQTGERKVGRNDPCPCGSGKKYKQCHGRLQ
# Sequence of Sialic acid-binding Ig-like lectin 9 (Homo sapiens) (Q9Y336 whole entry): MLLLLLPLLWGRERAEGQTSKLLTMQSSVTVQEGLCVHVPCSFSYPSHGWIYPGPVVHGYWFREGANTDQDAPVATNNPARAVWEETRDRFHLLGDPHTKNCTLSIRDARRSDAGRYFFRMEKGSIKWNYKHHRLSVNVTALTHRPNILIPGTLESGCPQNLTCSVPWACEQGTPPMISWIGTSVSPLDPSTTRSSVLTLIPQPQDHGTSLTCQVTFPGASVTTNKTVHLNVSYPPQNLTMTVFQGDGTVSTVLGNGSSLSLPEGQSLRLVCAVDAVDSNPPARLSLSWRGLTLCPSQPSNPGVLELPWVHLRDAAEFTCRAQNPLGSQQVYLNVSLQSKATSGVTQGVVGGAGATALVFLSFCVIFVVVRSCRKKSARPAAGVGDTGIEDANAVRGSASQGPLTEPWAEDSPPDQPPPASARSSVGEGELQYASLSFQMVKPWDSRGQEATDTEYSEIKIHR
# Sequence of Chromo domain-containing protein 1 (Saccharomyces cerevisiae (strain ATCC 204508 / S288c) (Baker's yeast)) (P32657 whole entry, the tested form may be a part): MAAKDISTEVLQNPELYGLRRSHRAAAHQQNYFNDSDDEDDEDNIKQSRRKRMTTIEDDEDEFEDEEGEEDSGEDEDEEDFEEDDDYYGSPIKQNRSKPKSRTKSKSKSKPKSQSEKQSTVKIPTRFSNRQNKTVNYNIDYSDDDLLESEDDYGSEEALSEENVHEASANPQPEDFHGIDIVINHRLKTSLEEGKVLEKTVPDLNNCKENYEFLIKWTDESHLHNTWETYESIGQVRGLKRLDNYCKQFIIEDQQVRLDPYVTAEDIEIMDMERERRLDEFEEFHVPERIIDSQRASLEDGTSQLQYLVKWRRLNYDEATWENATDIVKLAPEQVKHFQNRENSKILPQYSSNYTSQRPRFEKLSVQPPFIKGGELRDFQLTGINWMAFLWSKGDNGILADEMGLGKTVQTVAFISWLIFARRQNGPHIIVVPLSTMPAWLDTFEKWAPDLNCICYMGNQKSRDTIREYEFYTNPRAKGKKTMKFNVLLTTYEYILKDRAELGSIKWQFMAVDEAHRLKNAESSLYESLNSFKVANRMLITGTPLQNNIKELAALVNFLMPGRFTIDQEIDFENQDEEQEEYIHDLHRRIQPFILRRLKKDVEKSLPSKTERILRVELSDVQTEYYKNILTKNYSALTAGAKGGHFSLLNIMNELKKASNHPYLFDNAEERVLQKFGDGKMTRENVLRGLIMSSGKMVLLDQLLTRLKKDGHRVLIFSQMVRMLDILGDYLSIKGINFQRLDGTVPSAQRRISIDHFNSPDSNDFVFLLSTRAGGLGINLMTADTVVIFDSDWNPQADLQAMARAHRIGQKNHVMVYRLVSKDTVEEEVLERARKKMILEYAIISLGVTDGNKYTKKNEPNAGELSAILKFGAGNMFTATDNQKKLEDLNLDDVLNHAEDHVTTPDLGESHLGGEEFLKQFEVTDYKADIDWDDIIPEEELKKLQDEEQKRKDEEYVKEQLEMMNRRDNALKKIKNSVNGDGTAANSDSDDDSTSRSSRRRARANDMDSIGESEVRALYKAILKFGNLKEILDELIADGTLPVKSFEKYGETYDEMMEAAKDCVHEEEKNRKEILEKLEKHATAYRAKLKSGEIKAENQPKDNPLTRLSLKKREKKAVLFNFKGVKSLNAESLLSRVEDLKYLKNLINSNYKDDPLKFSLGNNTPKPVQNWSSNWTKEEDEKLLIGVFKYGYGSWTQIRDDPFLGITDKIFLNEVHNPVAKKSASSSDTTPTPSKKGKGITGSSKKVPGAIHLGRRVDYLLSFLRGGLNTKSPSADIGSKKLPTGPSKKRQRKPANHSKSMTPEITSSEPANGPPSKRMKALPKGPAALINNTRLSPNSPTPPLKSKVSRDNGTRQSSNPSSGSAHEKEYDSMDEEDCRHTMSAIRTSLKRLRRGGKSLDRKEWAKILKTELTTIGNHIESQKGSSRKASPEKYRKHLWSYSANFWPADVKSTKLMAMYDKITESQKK
smiles,measurement,setting,value
CC(Cn1cccn1)NCc1csc(-c2cccs2)n1 (configuration not stated),Percent Effect,[1],-0.415%
same,Percent Effect,[2],5.41%
same,Percent Effect,[3],-4.5%
same,Percent Effect,[4],-7.34%
same,Percent Effect,[5],-3.93%
same,Percent Effect,[6],-4.81%
same,Percent Effect,[7],-0.802%
same,Percent Effect,[8],79.3% and 83.2% and 84%
same,Percent Effect,[9],52.8% and 51.5%
same,Percent Effect,[10],17.6%
same,Percent Effect,[11],21.1%
same,Percent Effect,[12],7.39%
same,Percent Effect,[13],13.6%
same,Percent Effect,[14],-4.55%
COc1cccc(CC(C)NC(=O)NCc2ccn(C)c2)c1 (configuration not stated),PXC50,[15]; MAX_EFFECT 39.40455342,< 4
same,PXC50,[15]; MAX_EFFECT 41.30434783,< 4
same,PXC50,[15]; MAX_EFFECT 46.2585034,< 4
Cc1cc(C(F)(F)F)nc(N2CCN3CCCC3C2)n1 (configuration not stated),PXC50,[15]; MAX_EFFECT 10.18276762,< 4
same,PXC50,[15]; MAX_EFFECT 10.96605744,< 4
Clc1ccccc1Nc1ncnc(-n2cccc2)n1,PXC50,[15]; MAX_EFFECT 8.148148148,< 4
Cc1ccc(N2CCC3(CN(CCO)CCC3(F)F)C2)nn1 (configuration not stated),PXC50,[15]; MAX_EFFECT 9.719626168,< 4
same,PXC50,[15]; MAX_EFFECT 11.33786848,< 4
